Potency data for four molecules are collected here from PubChem BioAssay (NCATS).

Values joined by “and” are separate entries in the source; they are usually repeats but may differ in a detail not shown here. Equal entries are not always repeated. Results filed as inconclusive are left out. Active and inactive are the calls of the source. Unless noted, the call rests on the fitted dose curve; in most records, active means well fitted curve in the direction sought with a large enough effect; inconclusive means small, poorly fitted or top-dose-only effect, or another doubt; inactive means no such curve, though single readings can be large; an effect the other way counts as inactive or inconclusive.

Test [1] addresses Cytochrome P450 2D6 (Homo sapiens) (UniProt P10635). Briefly: Cytochrome P450 family 2 subfamily D member 6 (CYP2D6) small molecule antagonists: luciferase biochemical (cell-free) qHTS assay (AID 1645840; active means well fitted curve in the direction sought with a large enough effect in the repeat runs; an effect the other way counts as inactive or inconclusive; further: nearly all actives have a fitted effect of over 55% in size). The method in brief:
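P450-Glo luminescent screen: recombinant CYP2D6 enzyme–proluciferin substrate mix preincubated with compound 10 min at room temperature, then NADPH regeneration added for 1 h at room temperature. Detection reagent added for 20 min; luciferin light read as relative luminescence units.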
On the technique in general: In qHTS, concentration-response curves come from the screen itself.

Test [2] concerns the target Cytochrome P450 2C9 (Homo sapiens) (UniProt P11712). Briefly: Cytochrome P450 family 2 subfamily C member 9 (CYP2C9) small molecule antagonists: luciferase biochemical (cell-free) qHTS assay (AID 1645842; active means well fitted curve in the direction sought with a large enough effect in the repeat runs; an effect the other way counts as inactive or inconclusive; further: nearly all actives have a fitted effect of over 55% in size). The method in brief: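 Luminescence, after 20 min with luciferin detection reagent, reflected CYP2C9 turnover during a 1 h NADPH-driven reaction at 37C. Enzyme-substrate mix contained 0.4% bovine serum albumin and was preincubated with compound 10 min at room temperature.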

Test [3] can be described thus: Primary qHTS for inhibitors of nuclear receptor binding SET domain protein 2 (NSD2) in an isogenic RCH-ACV NSD2 p.E1099K mutant (9B) (AID 1645876). Further: nearly all actives have a fitted effect of over 70% in size.
Test [4] can be described thus: Primary qHTS for inhibitors of nuclear receptor binding SET domain protein 2 (NSD2) in an RCH-ACV wild type WT cells (2C) (AID 1645877). Further: nearly all actives have a fitted effect of over 70% in size.
Potency means the concentration at half of the fitted maximal effect.

Chain of Cytochrome P450 2C9 (Homo sapiens) (P11712 whole entry, looked up): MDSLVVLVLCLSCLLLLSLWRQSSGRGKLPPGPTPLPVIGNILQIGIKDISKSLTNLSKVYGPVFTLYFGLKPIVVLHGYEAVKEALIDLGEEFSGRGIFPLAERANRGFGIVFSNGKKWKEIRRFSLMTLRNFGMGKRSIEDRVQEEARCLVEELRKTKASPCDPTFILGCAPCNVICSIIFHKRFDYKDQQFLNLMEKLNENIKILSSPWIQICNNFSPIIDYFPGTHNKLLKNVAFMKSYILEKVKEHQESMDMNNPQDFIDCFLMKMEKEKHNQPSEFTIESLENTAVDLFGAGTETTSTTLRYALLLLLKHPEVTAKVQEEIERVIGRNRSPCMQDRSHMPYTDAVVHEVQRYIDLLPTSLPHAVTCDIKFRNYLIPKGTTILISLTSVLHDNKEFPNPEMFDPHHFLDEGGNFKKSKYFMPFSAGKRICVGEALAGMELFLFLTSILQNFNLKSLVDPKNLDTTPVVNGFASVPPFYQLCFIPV
Chain of Cytochrome P450 2D6 (Homo sapiens) (P10635 whole entry, looked up): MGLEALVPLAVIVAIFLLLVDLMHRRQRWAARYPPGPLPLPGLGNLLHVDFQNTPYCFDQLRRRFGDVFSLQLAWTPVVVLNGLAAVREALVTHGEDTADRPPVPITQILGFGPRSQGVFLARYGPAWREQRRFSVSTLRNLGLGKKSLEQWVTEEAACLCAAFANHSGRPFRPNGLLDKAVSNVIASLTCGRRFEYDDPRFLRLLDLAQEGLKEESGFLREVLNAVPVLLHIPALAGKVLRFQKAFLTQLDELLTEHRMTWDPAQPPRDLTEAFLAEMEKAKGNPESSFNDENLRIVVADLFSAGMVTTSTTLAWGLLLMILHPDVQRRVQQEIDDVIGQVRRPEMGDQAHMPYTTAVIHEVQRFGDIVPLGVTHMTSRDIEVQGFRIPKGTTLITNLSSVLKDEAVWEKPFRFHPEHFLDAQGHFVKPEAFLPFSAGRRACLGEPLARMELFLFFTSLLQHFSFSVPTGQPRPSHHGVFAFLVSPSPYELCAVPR

With `COc1cc(N2CCC(N)CC2)ccc1Nc1ncc(Cl)c(-c2c[nH]c3ccccc23)n1`, the Potency was 21.3 µM (active) in test [1]; 3.01 µM (active) in test [2]; 1.45 µM (active) and 1.66 µM (active) in test [3]; 1.63 µM (active) and 2.35 µM (active) in test [4].

For `CN(C)CCN(Cc1ccccc1)C(=O)c1cc(-c2ccc(F)cc2)n2nc(C(C)(C)C)cc2n1`, the Potency in test [1] was 16.9 µM (active); in test [2], 16.9 µM (active); in test [3], 3.25 µM (active); in test [4], 2.9 µM (active).

On to `CCOc1nc(NC(=O)Cc2cc(OC)ccc2OC)cc(N)c1C#N`, for which the Potency entry in test [1], in test [3] and in test [4] was “inactive” each time. In addition, the Potency in test [2] is 0.301 µM (active).

Regarding `Cc1cc(Nc2nc(-c3ccccc3)nc3ccccc23)n[nH]1`, in test [1], the Potency entry was “inactive”. The Potency in test [2] is 10.7 µM (active); in test [3], 2.9 µM (active); in test [4], 3.25 µM (active).
